We go through 9 compounds from PubChem BioAssay (NCATS).

Experiment [1] deals with DNA repair nuclease/redox regulator APEX1 (Homo sapiens) (UniProt P27695). The experiment is described as follows: qHTS Validation Assay for Inhibitors of the Human Apurinic/apyrimidinic Endonuclease 1 (APE1) (AID 1705;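 also: TAMRA fluorescence gain over two minutes as APE1 cuts a quenched THF abasic duplex; series mostly up to about 57 µM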). The method in brief:
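Fluorogenic double-stranded THF abasic-site substrate (5'-TAMRA/3'-BHQ-2), 50 nM final. Enzyme preincubated with compound 15 min at room temperature, then substrate added. Kinetic fluorescence (ex 525/em 598 nm) read three times at 60 s intervals; activity taken as third-minus-first read difference.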

Experiment [2] is described as follows: Counterscreen for APE1 Inhibitors: Fluorescent Dye Displacement Validation Assay (AID 1707). Put shortly:
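Thiazole Orange displacement from dsDNA: 250 nM ThO with 50 nM TAMRA-labelled abasic-site (tetrahydrofuran) duplex in 50 mM Tris-HCl pH7.5, 50mM NaCl, 2 mM MgCl2, 0.01% Tween-20. Loss of endpoint fluorescence (ex 480 nm, em 540 nm) flags DNA binders.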
Background: A counterscreen serves to expose hits that act by an unwanted route or on another target.

Experiment [3] is described as follows: qHTS for differential inhibitors of proliferation of Plasmodium falciparum line 7G8 (AID 1815).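 Also: parasite growth measured after three days of incubation.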 Also: potency is read from the fitted curve at half-maximal effect. A general note: Quantitative high-throughput screening tests each substance at several concentrations.
Experiment [4] in a line: qHTS for differential inhibitors of proliferation of Plasmodium falciparum line GB4 (AID 1816).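 Also: parasite growth measured after 72 h incubation.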 Also: potency is read from the fitted curve at half-maximal effect. The conditions noted are these: Potency: Plasmodium falciparum GB4 proliferation inhibition.
The nature of experiment [5]: qHTS for differential inhibitors of proliferation of Plasmodium falciparum line 3D7 (AID 1876). Also: potency is read from the fitted curve at half-maximal effect.
Experiment [6] in a line: qHTS for differential inhibitors of proliferation of Plasmodium falciparum line D10 (AID 1877).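 Also: parasites grown with compound for 72 h before DNA staining.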 Also: potency is read from the fitted curve at half-maximal effect.
Experiment [7] is described as follows: qHTS for differential inhibitors of proliferation of Plasmodium falciparum line Dd2 (AID 1882). Also: nearly all actives have a fitted effect of over 65% in size. Also: potency is read from the fitted curve at half-maximal effect. The conditions noted are these: Potency: Plasmodium falciparum Dd2 proliferation inhibition. Put shortly: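 SYBR Green I DNA fluorescence read-out, ex 485/em 535 nm. Signals were normalized to 0.29 uM artemisinin and DMSO wells, then corrected using vehicle-only plates flanking each stack. Parasite growth ran 72 h in erythrocytes before lysis.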

A short description of experiment [8]: qHTS for differential inhibitors of proliferation of Plasmodium falciparum line W2 (AID 1883).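 Also: parasites grown with compound for 72 h before lysis and staining.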 Also: potency is read from the fitted curve at half-maximal effect. The conditions noted are these: Potency: Plasmodium falciparum W2 proliferation inhibition.
Experiment [9] can be described thus: qHTS for differential inhibitors of proliferation of Plasmodium falciparum line HB3 (AID 1886).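 Also: parasites grown with compound for 72 h before SYBR Green readout.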 Also: potency is read from the fitted curve at half-maximal effect. The conditions noted are these: Potency: Plasmodium falciparum HB3 proliferation inhibition.
The target in experiment [10] is ATP-dependent DNA helicase Q1 (Homo sapiens) (UniProt P46063). The experiment is described as follows: qHTS Validation Assay for Inhibitors of RecQ-Like Dna Helicase 1 (RECQ1) (AID 2353). Put shortly: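 50 nM RECQ1T1 preincubated 15 min with compound in Tris pH 8.0 buffer with MgCl2, DTT, Tween-20 and 2.5 ug/ml poly(dI-dC); started with 200 nM TAMRA/BHQ-2 forked duplex and 2 mM ATP. Unwinding read as fluorescence (525/598 nm), two reads 2 h apart.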

Experiment [11] is described as follows: Cytometric Cell-Based qHTS for Inhibitors of the mTORC1 Signaling Pathway in MEF (Tsc2-/-, p53-/-) Cells (AID 2660).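 Also: percent of cells above a phospho-rpS6 to PI ratio cutoff in each well; series mostly up to about 38 µM.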 The method in brief: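 Readout: Alexa-488 phospho-rpS6 (Ser235/236) intensity divided by PI intensity, thresholded against 7.5 nM rapamycin wells and reported as % positive cells. PI cell count served as the viability measure. Compound exposure was 24 hrs at 37 degree Celsius.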

Experiment [12] in a line: High Content Imaging Cell-Based qHTS for Inhibitors of the mTORC1 Signaling Pathway in MEF (Tsc2-/-, p53-/-) Cells (AID 2666).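 Also: percent of cells scored positive for phospho-rpS6 Ser235/236 immunostaining by imaging.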 Put shortly: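 Read-out: % positive cells per well, with thresholds from highest- and lowest-signal wells, based on phospho-rpS6 (Ser235/236) intensity normalized to Hoechst nuclear stain. Cells: Tsc2-/-, p53-/- MEFs carrying empty vector; compound 24 hrs, 37 degree Celsius.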

The nature of experiment [13]: High Content Imaging Cell-Based qHTS for Inhibitors of the mTORC1 Signaling Pathway in MEF Cells (AID 2667).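 Also: Tsc2-/- p53-/- MEFs stably re-expressing wild-type Tsc2 exposed 24 h; series mostly up to about 38 µM.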 The method in brief:
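MEF (Tsc2-/-, p53-/-, WT Tsc2 re-expressed); cpd 24 h, 37 °C; PFA fix; Alexa-488 anti-p-rpS6 Ser235/236, PI, Hoechst; IN Cell imaging; Hoechst/Alexa-488 intensity ratio; % active cells, thresholds set from rapamycin and DMSO wells.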

Experiment [14] addresses Endonuclease 4 (Escherichia coli (strain K12)) (UniProt P0A6C1). The experiment in a line: Counterscreen for APE1 Inhibitors: qHTS Validation Assay for Inhibitors of Endonuclease IV (AID 1708). Put shortly: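 2 nM enzyme was preincubated with compounds for 15 min at room temperature in 50 mM Tris-HCl pH 7.5, 50 mM NaCl, 2 mM MgCl2, 1 mM DTT, 0.01% Tween-20. 50 nM THF-abasic TAMRA/BHQ-2 duplex substrate started the reaction.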

In experiment [15] the target is Ferritin light chain (Equus caballus) (UniProt P02791). The experiment in a line: qHTS Validation Assay for Identification of Novel General Anesthetics (AID 2323). Also: series mostly up to about 77 µM. The method in brief:
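Horse-spleen apoferritin (10 uM) in PBS with 50% saturated 1-aminoanthracene; compounds pin-transferred, 10 min at room temperature. Fluorescence read at 380/535 nm, normalized to free 1-AMA and 1-AMA/apoferritin values; four-parameter Hill fit.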

Experiment [16] in a line: qHTS Assay for Modulators of Human Peripheral Myelin Protein 22 (PMP22) Expression/Activity (AID 1967; active = well fitted curve in the direction sought with a large enough effect in the signal ratio; the % refers to the signal ratio). The method in brief:
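Mouse MSC80 Schwann cells carrying Pmp22 promoter–green click beetle luciferase plus EF-alpha–red luciferase control, dosed 24 h at 37 °C. Dual-filter luminescence, overlap-corrected; %Activity from green/red ratio normalised to untreated cells, concentration-response curves fitted.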

Experiment [17] has as its target RecQ-like DNA helicase BLM (Homo sapiens) (UniProt P54132). The experiment in a line: qHTS Validation Assay for Inhibitors of Bloom's syndrome helicase (BLM) (AID 2364). Put shortly:
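BLM 50 nM in 25 mM Tris-HCl pH 8.0, 5 mM NaCl, 2 mM MgCl2, 1 mM DTT, 0.01% Tween-20, 2.5 ug/ml poly(dI-dC); 15 min cpd preinc, RT. Start: 200 nM forked DNA + 2 mM ATP (final). TAMRA read, 2 reads 2 h apart.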

Inconclusive results are not listed. Active and inactive are the calls of the source. Unless noted, calls follow the shape of the dose curve; as a rule, active = well fitted curve in the direction sought with a large enough effect; inconclusive = small, poorly fitted or top-dose-only effect, or another doubt; inactive = no such curve, though single readings can be large; an effect the other way counts as inactive or inconclusive.

Chain of DNA repair nuclease/redox regulator APEX1 (Homo sapiens) (P27695 whole entry, looked up): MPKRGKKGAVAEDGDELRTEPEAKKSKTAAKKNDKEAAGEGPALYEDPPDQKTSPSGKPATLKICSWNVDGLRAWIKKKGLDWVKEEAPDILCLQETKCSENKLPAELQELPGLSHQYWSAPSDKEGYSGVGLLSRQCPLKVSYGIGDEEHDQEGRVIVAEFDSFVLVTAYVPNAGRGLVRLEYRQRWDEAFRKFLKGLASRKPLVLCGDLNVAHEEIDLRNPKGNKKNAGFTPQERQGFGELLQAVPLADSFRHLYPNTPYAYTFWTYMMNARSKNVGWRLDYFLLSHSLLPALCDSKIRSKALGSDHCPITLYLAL
Chain of Ferritin light chain (Equus caballus) (P02791 2-175 limits assumed): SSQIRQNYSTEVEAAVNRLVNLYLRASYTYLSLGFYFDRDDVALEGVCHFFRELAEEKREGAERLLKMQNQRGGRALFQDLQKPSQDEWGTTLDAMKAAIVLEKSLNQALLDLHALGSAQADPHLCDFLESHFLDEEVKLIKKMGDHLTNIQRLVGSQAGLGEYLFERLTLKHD
Chain of ATP-dependent DNA helicase Q1 (Homo sapiens) (P46063 whole entry, looked up): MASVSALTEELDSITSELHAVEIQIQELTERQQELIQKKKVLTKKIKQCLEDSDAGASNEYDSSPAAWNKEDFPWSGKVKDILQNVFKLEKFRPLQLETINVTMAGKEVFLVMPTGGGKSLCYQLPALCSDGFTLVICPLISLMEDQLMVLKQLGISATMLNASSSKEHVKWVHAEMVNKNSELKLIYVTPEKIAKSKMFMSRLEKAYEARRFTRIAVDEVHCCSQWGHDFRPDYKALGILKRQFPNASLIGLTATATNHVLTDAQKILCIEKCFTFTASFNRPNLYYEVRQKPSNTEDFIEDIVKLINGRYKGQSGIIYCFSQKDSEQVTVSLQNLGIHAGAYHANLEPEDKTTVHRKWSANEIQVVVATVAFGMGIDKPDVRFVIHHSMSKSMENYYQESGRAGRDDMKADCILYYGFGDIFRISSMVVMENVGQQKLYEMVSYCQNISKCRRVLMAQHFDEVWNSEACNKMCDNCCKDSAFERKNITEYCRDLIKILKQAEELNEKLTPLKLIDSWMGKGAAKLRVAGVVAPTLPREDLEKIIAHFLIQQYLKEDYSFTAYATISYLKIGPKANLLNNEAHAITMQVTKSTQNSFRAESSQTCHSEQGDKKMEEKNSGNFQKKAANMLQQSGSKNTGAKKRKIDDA
Chain of RecQ-like DNA helicase BLM (Homo sapiens) (P54132 whole entry, looked up): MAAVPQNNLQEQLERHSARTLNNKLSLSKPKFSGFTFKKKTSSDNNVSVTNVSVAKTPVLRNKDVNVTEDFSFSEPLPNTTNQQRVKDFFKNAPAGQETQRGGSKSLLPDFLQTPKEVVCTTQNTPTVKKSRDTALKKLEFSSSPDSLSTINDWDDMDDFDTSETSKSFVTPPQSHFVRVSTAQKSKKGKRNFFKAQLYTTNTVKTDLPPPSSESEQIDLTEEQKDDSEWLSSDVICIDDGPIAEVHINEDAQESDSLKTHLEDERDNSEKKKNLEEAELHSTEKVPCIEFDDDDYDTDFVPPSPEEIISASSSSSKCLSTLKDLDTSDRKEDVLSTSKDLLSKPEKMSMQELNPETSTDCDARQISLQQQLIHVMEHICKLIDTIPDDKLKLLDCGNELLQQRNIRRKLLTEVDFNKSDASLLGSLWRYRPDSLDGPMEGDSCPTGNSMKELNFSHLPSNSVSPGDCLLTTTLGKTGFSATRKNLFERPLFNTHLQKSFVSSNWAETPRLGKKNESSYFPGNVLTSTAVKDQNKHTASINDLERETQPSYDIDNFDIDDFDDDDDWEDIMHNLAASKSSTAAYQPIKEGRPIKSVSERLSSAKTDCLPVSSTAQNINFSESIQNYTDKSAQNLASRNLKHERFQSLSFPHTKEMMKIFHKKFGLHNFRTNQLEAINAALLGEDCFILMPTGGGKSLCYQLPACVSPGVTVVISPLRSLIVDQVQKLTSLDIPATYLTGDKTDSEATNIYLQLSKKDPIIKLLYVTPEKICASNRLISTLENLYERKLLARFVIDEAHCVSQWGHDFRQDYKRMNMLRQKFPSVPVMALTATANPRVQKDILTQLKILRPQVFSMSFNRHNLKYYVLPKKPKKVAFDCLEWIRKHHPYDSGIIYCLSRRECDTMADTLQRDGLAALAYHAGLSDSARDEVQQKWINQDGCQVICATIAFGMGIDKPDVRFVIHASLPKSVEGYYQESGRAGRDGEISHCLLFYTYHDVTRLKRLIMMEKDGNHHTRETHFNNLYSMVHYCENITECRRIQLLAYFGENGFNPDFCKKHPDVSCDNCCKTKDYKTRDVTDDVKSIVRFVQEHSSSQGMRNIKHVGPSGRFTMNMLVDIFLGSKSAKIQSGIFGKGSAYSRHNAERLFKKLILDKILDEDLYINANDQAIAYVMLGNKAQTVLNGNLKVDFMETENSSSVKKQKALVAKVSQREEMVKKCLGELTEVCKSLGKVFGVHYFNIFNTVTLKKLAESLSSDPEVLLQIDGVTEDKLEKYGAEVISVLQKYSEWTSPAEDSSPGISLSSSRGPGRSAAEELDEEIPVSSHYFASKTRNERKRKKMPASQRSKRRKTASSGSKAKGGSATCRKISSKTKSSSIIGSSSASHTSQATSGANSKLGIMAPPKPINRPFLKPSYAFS

Regarding `CCS(=O)(=O)Nc1cccc(C(=C2CCCCC2)c2cnc[nH]2)c1`, the Potency result in [1], in experiment [2], in [10], in experiment [11], in experiment [12] and in experiment [13] was “inactive” each time. Also, the Potency in experiment [3] is 7.08 µM (active); in [4] it was 12.6 µM (active); in experiment [5] it was 11.2 µM (active); in [6], 14.1 µM (active); in experiment [7], 10 µM (active); in [8] it was 8.91 µM (active). Moreover, the Potency in experiment [9] is 12.6 µM (active).

For the compound `C=CCN1CCC23c4c5ccc(O)c4O[C@H]2C(=O)CC[C@@]3(O)C1C5` (stereo partly drawn), the Potency entry in experiment [1], in experiment [14], in [3], in experiment [4], in experiment [5] and in experiment [6] was “inactive” throughout. For the same compound, the Potency entry in experiment [7], in experiment [9], in experiment [10], in experiment [11], in experiment [12] and in experiment [13] was “inactive” each time. Besides, the call in [15] was inactive.

For the compound `CCCN(CCC)C1CCc2cccc(O)c2C1` (stereo not drawn), the Potency result in experiment [1], in experiment [14], in [3], in experiment [4], in [5] and in experiment [6] was “inactive” throughout. The Potency result in experiment [7], in experiment [8], in [9], in experiment [10], in experiment [11] and in [12] was “inactive” throughout. In addition, the Potency entry in experiment [13] is “inactive”. Besides, the compound was classed as inactive in experiment [16] and in experiment [15].

With `CCN(CCCl)Cc1ccccc1Br`, the Potency result in [1], in [2], in [10], in experiment [11], in [12] and in experiment [13] was “inactive” in each case. Also, the Potency is 12.6 µM (active) in experiment [4], 10 µM (active) in experiment [5], 11.2 µM (active) in experiment [8] and 10 µM (active) in experiment [9]. For the same compound, the compound was called inactive in [16].

In the case of `O=C(O)c1cc[c]([Hg][Cl])cc1`, the Potency result in [1], in experiment [14], in experiment [11], in experiment [12] and in experiment [13] was “inactive” in each case. Also, the Potency in experiment [3] is 3.16 µM (active); in experiment [4], 2.51 µM (active); in experiment [5], 2.24 µM (active); in [6], 1.12 µM (active); in [7], 11.2 µM (active); in experiment [8], 1.41 µM (active). For the same compound, the Potency in experiment [9] was 5.01 µM (active). Also, in experiment [15], the call was inactive.

For the compound `Oc1ccc2c3c1O[C@H]1c4oc5ccccc5c4C[C@@]4(O)C(C2)N(CC2CC2)CCC314` (stereo partly drawn), the Potency entry in experiment [1], in experiment [14], in [17], in experiment [11] and in experiment [12] was “inactive” throughout. Also, the Potency in experiment [3] was 8.91 µM (active); in [4], 3.16 µM (active); in experiment [5], 7.94 µM (active); in [6], 12.6 µM (active); in experiment [7], 10 µM (active); in experiment [8], 3.16 µM (active). Moreover, the Potency in experiment [9] is 11.2 µM (active). Moreover, the compound was classed as inactive in experiment [15].

Consider `Clc1ccc(N2CC3CCC(C2)N3)nn1`, for which the Potency result in [1], in [2], in [14], in experiment [3], in experiment [5] and in experiment [6] was “inactive” each time. Besides, the Potency entry in [7], in [9], in experiment [10], in experiment [17], in [11] and in experiment [12] was “inactive” in each case. The Potency result in experiment [13] was “inactive”. Also, the compound was called inactive in experiment [16] and in experiment [15].

For the compound `CC(Cc1ccc(OCC(=O)O)cc1)NCC(O)c1cccc(Cl)c1` (stereo not drawn), the Potency result in [1], in experiment [2], in experiment [14], in [4], in experiment [5] and in experiment [6] was “inactive” in each case. The Potency result in [7], in [8], in [9], in experiment [10], in experiment [11] and in [12] was “inactive” throughout. For the same compound, the Potency result in experiment [13] is “inactive”. Also, the compound was classed as inactive in experiment [16] and in experiment [15].

For `Clc1cc(I)cc(Cl)c1NC1=NCCN1`, the Potency entry in experiment [1], in [2], in experiment [7], in [10], in [11] and in experiment [12] was “inactive” in each case. Moreover, the Potency entry in experiment [13] was “inactive”. The Potency in experiment [8] was 14.1 µM (active). Further, the result in [16] and in experiment [15] was inactive.
